The panel holds about 83,000 compounds, 20% with a hit somewhere; the sample as a whole holds those more often.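 Growth was measured after 48 h exposure to one concentration of compound in 96-well plates. Values under 10 count as active.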 Values without a mark were called inactive. The source made the active and inactive calls.
Test system: OVCAR-8 ovarian
Experiment: NCI-60 one-dose screen, 48 h (100 = growth as untreated, 0 = no growth, -100 = all killed)
Conditions: 10 µM unless noted

Compound | growth
NS(=O)(=O)c1ccc(Nc2nc(N/N=C/c3ccc(F)cc3)nc(Nc3ccccc3)n2)cc1 | 29.4%
COc1ccc(-c2cc(-c3ccc(Cl)cc3)nc3nc(N)nn23)cc1 | 99.1%
COc1ccc(Cn2cc3c(c2-c2cc(OC)c(OC)c(OC)c2)CCCc2cnoc2-3)cc1 | 43%
CN(c1ccc(F)cc1)S(=O)(=O)c1ccc(-c2cnc(C3CC3)o2)cc1 | 38.8%
COC[C@]12CC[C@@H](C)[C@H](C)[C@H]1C1=CC[C@@H]3[C@@]4(C)CCCNC(C)(C)[C@@H]4CC[C@@]3(C)[C@]1(C)CC2 | 62.4%
C=C(C)[C@@H]1CC[C@]2(C(=O)ON)CC[C@]3(C)[C@H](CC[C@@H]4[C@@]5(C)C/C(=C/c6ccc(Br)cc6)C(=O)C(C)(C)[C@@H]5CC[C@]43C)[C@@H]12 | 68.7%
CN(c1ccc(Br)cc1)S(=O)(=O)c1ccc(-c2cnc(C3CC3)o2)cc1 | 33.2%
CCCCCCNC(=O)Oc1ccc(/C(=C(\C)c2ccc(Cl)cc2)c2ccc(OCCN(C)C)cc2)cc1 | 84.8%
C=C(C)[C@@H]1CC[C@]2(COS(C)(=O)=O)CC[C@]3(C)[C@H](CC[C@@H]4[C@@]5(C)CCCNC(C)(C)[C@@H]5CC[C@]43C)[C@@H]12 | 92.1%
O=C(NNc1nc2cc(F)ccc2n2cncc12)c1cnccn1 | 21%
CN1CCN(c2ccc3c(C(N)=O)c(NC(=O)c4ccc(C(C)(C)C)cc4)sc3c2)CC1 | 95.4%
NC(=O)C(=Cc1ccc(Cl)cc1)C(N)=O | 65.6%
CCN1C(=O)N(CC)C2SC(N/N=C/C=C/c3ccccc3OC)=NC21 (centres undefined) | 22.3%
CC(=O)C1=NN(c2ccc(Cl)cc2)C(=O)CN1C | 102%
CCOC(=O)c1c(NCC(=O)Nc2ccc(Br)cc2)sc2c1CCCC2 | 36.5%
CN1CCN(c2ccc3c(c2)nc(NNC(=O)c2ccncn2)c2cccn23)CC1 | 21.8%
CCOc1c(C#N)c(Nc2ccc(S(N)(=O)=O)cc2)c(C#N)c2nnc(C)n12 | 99.4%

Compound | growth
O=c1[nH]c(CNc2ccc(NCc3c(-c4ccccc4)no[n+]3[O-])cc2)nc2c1cnn2-c1ccccc1 | 79.4%
C#CCOc1ccc(C(Nc2ccc(Cl)cc2)c2nnnn2C2CCCCC2)cc1 (centres undefined) | 93.5%
COc1cc(/C=N/Nc2ccnc3cc(Cl)ccc23)cc(OC)c1O | -56% (active)
COc1cc(C(=O)C[n+]2ccc3ccccc3c2)cc(OC)c1OC | 100%
Cc1ccc(NC(=O)c2ccc(CN3CCN(C)CC3)c(I)c2)cc1Oc1ccc(-c2[nH]nc3ncnc(N)c23)cc1 | 91.8%
COc1ccc(Cn2cc3c(c2-c2ccccc2)CCCc2cnoc2-3)cc1 | 78.8%
N#Cc1c(NC(=O)c2ccc(F)c(Cl)c2)sc2c1CCC(=O)C2 | 16.6%
c1ccc(-c2c(-c3ccccc3)[n+](Cc3ccc4ccccc4c3)c(-c3ccccc3)n2Cc2ccc3ccccc3c2)cc1 | -69.3% (active)
CCOC(=O)C1=C(C)N=C2Sc3ccccc3N2C1c1ccccc1 (centres undefined) | 96.6%
CCn1c2ccc(/C=N/NS(=O)(=O)CCN(C)C)cc2c2cc(/C=N/NS(=O)(=O)CCN(C)C)ccc21 | 104%
Cn1cc2c(c1)-c1c(sc3nc(-c4ccc(NC(=O)Nc5cc(C(C)(C)C)on5)cc4)cn13)CC2 | 53.8%
CCOC(=O)c1c(NC(=O)c2ccc(C(C)(C)C)cc2)sc2cc(OCCN3CCCCC3)ccc12 | 93.4%
COc1ccccc1/C=C/C=N/NC1=NC2C(S1)N(C)C(=O)N2c1ccccc1 (centres undefined) | 24.4%
CC1(C)CC[C@]2(C(=O)O)CC[C@]3(C)C(=CCC4[C@@]5(C)C[C@@H](O)[C@@H]6OC(c7cccc([N+](=O)[O-])c7)OC[C@@]6(C)C5CC[C@]43C)C2C1 (some centres undefined) | 58.7%
CN(C)c1ncc(/C=C2\SC(=S)N(Cc3ccccc3Cl)C2=O)s1 | 95.8%
O=C(/C=C1\C=CN(CCCCO)c2ccccc21)n1ccc2ccccc21 | 97.3%
C#C[C@]1(O)CC[C@H]2[C@@H]3CC=C4c5sc(Nc6nc(C)cc(OC)n6)nc5CC[C@]4(C)[C@H]3CC[C@@]21C | 73.3%

From PubChem BioAssay (NCI)
